# Measured values reported in PubChem BioAssay (NCI).
# About 83,000 compounds went through this panel and 20% of them were active in at least one assay; those are over-represented in the sample as a whole.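 Assay: single dose, 48 h. Readout: percent growth (0 = no net growth; negative = cell death). Active: <10.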 Activity calls are given as the source filed them.
# Test system: MDA-MB-468 breast
# Assay: NCI-60 one-dose screen, 48 h (100 = growth as untreated, 0 = no growth, -100 = all killed)
# Conditions: 10 µM unless noted
row,SMILES,growth
1,Cc1cccc2c3c(sc12)C(c1ccc(Cl)cc1)C(C#N)=C(N)O3 (stereo not given),17.3% (inactive)
2,O=S(=O)(Nc1ccc2ccccc2c1)c1ccc(-c2cnc(C3CC3)o2)cc1,6.05% (active)
3,Cc1c(-c2nc3ccc(F)cc3c(=O)[nH]2)c2ccccc2n1C,6.2% (active)
4,CN(C)CCC(=O)c1ccc(O)cc1,107% (inactive)
5,Cc1cc(NCCCNc2ccnc3cc(Cl)ccc23)nc(N2CCN(C)CC2)n1,65.4% (inactive)
6,CC(C)CCN(CCCNc1c2c(nc3cc(Cl)ccc13)CCCC2)CCC(C)C,22.6% (inactive)
7,CC(C)(C)c1cc(C(=O)Nc2cc3ccccc3cc2C(=O)NCCN)cc(C(C)(C)C)c1,-87.6% (active)
8,CN1C[C@@H](c2ccc(Cl)cc2)[C@]2(NC(=S)N(c3ccccc3)C2=O)[C@@]12C(=O)NC1C=CC(Br)=C[C@H]12 (stereo not given in full),67.7% (inactive)
9,COc1ccc2c(O)c(/C=C3\N=Nc4ncccc43)oc2c1C[C@@H]1CCNC[C@H]1F,-52.9% (active)
10,Cc1nc2c(nnn2-c2ccccc2)c2nc(-c3ccccc3)oc(=O)c12,110% (inactive)
11,C#CCOc1ccc2nc(CCl)c(Cl)c(Nc3cccc(C(F)(F)F)c3)c2c1,10.3% (inactive)
12,OC(c1cc(-c2ccc(C(F)(F)F)cc2)nc(-c2ccc(C(F)(F)F)cc2)c1)C1CCCCN1 (stereo not given),-85.1% (active)
13,CCCCn1c(=O)c(-c2cc(-c3ccc(Cl)cc3)nc(-c3ccc(Cl)cc3)c2)cc2cc(C)ccc21,102% (inactive)
14,CC(C)=CCC[C@](C)(O)[C@H]1CC[C@]2(C)[C@@H]1CC[C@@H]1[C@@]3(C)CC/C(=N/O)C(C)(C)[C@@H]3CC[C@]12C,-26.3% [100 µM] (active)
15,O=C1/C(=C/c2ccccc2Br)COc2ccc(O)cc21,69.1% (inactive)
16,N/C(=N\C(N)=N\c1nc2ccccc2s1)c1ccc(C(F)(F)F)cc1,107% (inactive)
17,COC(=O)Nc1ccc(-c2nc(-c3cccc(O)c3)c(-c3ccnc(Br)c3)[nH]2)cc1,25.6% (inactive)
18,C#CCN=C[C@]12CC[C@@H](C(=C)C)[C@@H]1[C@H]1CC[C@@H]3[C@@]4(C)CCC(=O)C(C)(C)[C@@H]4CC[C@@]3(C)[C@]1(C)CC2,40.3% (inactive)
19,NC(CO)(CO)c1ccccc1,79.9% (inactive)
20,Cc1ccc(Nc2nccc(N(C)c3ccc4c(C)n(C)nc4c3)n2)cc1S(N)(=O)=O,34.1% (inactive)

row,SMILES,growth
1,C[n+]1c2ccccc2c(Nc2ccc(NS(=O)(=O)CCCCN=C(N)N)cc2)c2ccc(N)cc21,39% (inactive)
2,CCN(CC)c1ccc(-c2cc(-c3cc(OC)c(OC)c(OC)c3)nc(N3CCC(O)CC3)c2C#N)cc1,-48.2% (active)
3,COc1ccc(/C=c2\c(=O)n(-c3ccccc3)c3nn4c(=O)c(=O)[nH]nc4n23)cc1,112% (inactive)
4,C[C@@H](C[C@H](CCO)c1ccccc1)c1ccc2ccccc2c1,-54.1% (active)
5,COc1ccc(NC2=NC(C)(CO)CS2)cc1 (stereo not given),108% (inactive)
6,C=C(C)[C@@H]1CC[C@]2(C(=O)NCCNCCNC(=O)OC(C)(C)C)CC[C@]3(C)[C@H](CC[C@@H]4[C@@]5(C)CCC(=O)C(C)(C)[C@@H]5CC[C@]43C)[C@@H]12,53.5% [100 µM] (inactive)
7,Cc1cc(C(NC(=O)CCCCCNc2cccc3c2C(=O)N(C2CCC(=O)NC2=O)C3=O)c2cccnc2)c(O)c2ncccc12 (stereo not given),-8.72% (active)
8,O=c1c2sc3ncccc3c2nnn1-c1ccccc1,104% (inactive)
9,O=C1C2C(C(=O)N1CC[Se][Se]CCN1C(=O)C3C(C1=O)[C@H]1C=C[C@@H]3C1)[C@H]1C=C[C@@H]2C1 (stereo not given in full),-12.6% (active)
10,COc1ccc(C2CC(c3cccc(Nc4ccnc5cc(Cl)ccc45)c3)=NN2c2ccccc2)cc1 (stereo not given),63.3% (inactive)
11,CC1=NN(c2nc(SCC(=O)Nc3nc4ccc(C)cc4s3)nc(-c3ccccc3)c2C#N)C(=O)C1,111% (inactive)
12,CCOC(=O)C1=C(N)Oc2c(sc3c(C)cccc23)C1c1ccc(OC)cc1 (stereo not given),0.934% (active)
13,N#CC1=C(N)Oc2c(ccc3ccccc23)C1c1ccc([N+](=O)[O-])cc1 (stereo not given),90% (inactive)
14,O=c1c2ccccc2c(Br)c(Br)c2ccccc12,8.15% (active)
15,CC/C=C\C[C@H]1C/C=C2/C(=O)C=C[C@@H]2C/C=C\CCCC(=O)O1,-33.6% (active)
16,COC(=O)c1[nH]nc2c1C1(C(=O)c3cccc4cccc1c34)C(C#N)=C(N)O2 (stereo not given),86.3% (inactive)
17,COc1ccc2c(c1)OC1=C(C(=O)OC1)C2c1cc(OC)c2c(c1)OCO2 (stereo not given),-7.16% (active)
18,CCCCCC(=O)OCc1ccc(Cl)c(Cl)c1,123% (inactive)
19,CCOC(=O)C1=C(C)NC(=S)NC1c1ccccc1 (stereo not given),98.3% (inactive)
20,O=C1/C(=C\c2coc3ccccc3c2=O)c2ccccc2N1c1c(Cl)cccc1Cl,44.9% (inactive)
